PrPC surface inh – reduces human prion protein on the cell surface; inhibition, % at 13.8 µM; cell surface PrPC, TR-FRET read-out; actives 0.43% (n = 370,000); AID 720596; P04156; in the data active = inhibition above about 24%; also: 0% = median of the test wells and 100% = reference compound wells
PrP UTR inh – suppresses PrP 5' UTR mRNA reporter expression; cell-based PrP 5' UTR mRNA reporter, plate reader; inhibition, % (concentration not given with the values); actives 0.35% (n = 340,000); AID 488862; in the data active = inhibition above about 52%; also: 0 = median of the neutral control wells
PfHsp40 rescue – rescue of PfHsp40-mediated yeast toxicity; actives 0.68% (n = 340,000); growth rescue, % at 12.5 µM; AID 504582; S. cerevisiae expressing PfHsp40, growth rescue, ATP luminescence; in the data active = growth rescue above about 28%, passing the limit was not always enough; inconclusive = no clear call, values can overlap the other calls;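 also: yeast W303a lacking pdr1 and pdr3 grown in galactose medium; growth measured after three days at 30 °C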
PriA SSB inh – K. pneumoniae PriA-SSBct interaction inhibition. AlphaScreen SSBct-PriA binding, biotinylated peptide. inhibition, % at 33 µM. actives 0.6% (n = 430,000); in the data active = inhibition mostly above about 37%, no sharp cut-off; inactive = mostly below about 20%;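 also: plate controls were negative control peptide for no effect and reference peptide for full effect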
Vc quorum ag – inducers of Vibrio cholerae quorum light production without autoinducers; V. cholerae BH1578 lux reporter, luminescence, 6 h; activation, % at 18.7 µM; actives 0.16% (n = 350,000); AID 588436; in the data active = activation mostly above about 9.7%, no sharp cut-off; inconclusive = no clear call, values can overlap the other calls; inactive = mostly below about 3.7%
SARS 3CLpro inh – SARS-CoV 3CLpro protease inhibition | recombinant SARS-CoV 3CLpro, quenched FRET peptide cleavage | actives 0.14% (n = 290,000) | P0C6X7 | inhibition, % at 6 µM; in the data active = inhibition above about 12%
* marks the source's active call; other numbers are inactive results; i = inactive; ? = inconclusive; nt = no result shown; ! = a repeat was not active. Sampled rows, rich in hits. Any-hit rate of the full collection: about 1.6%.

SMILES	PrPC surface inh	PrP UTR inh	PfHsp40 rescue	PriA SSB inh	Vc quorum ag	SARS 3CLpro inh
COc1ccccc1NC(=O)CSc1ccc(-n2cccn2)nn1	nt	nt	nt	-11	nt	nt
Cn1c(=O)cc(OCCCC(=O)NCc2cccnc2)c2ccccc21	-1	-8	1	-3	6	1
Cc1ccc2nc(NC(=O)CN3CCC(c4cccs4)CC3)sc2c1	nt	nt	nt	0	nt	nt
O=C(Oc1c(CN2CCOCC2)cc(Cl)c2cccnc12)c1ccco1	nt	nt	nt	101*	nt	nt
Cc1cc(=O)n2c(-c3ccc(NS(=O)(=O)c4cccnc4)cc3)csc2n1	nt	nt	nt	-1	nt	nt
Nc1nc(N)nc(-c2ccccn2)n1	-3	-17	-2	78*	-1	-7
O=C(O)c1ccccc1C(=O)Nc1ccccc1NC(=O)c1ccccc1C(=O)O	-5	nt	nt	-3	i	nt
N#Cc1nccnc1OC1CCN(C(=O)c2cc3ccccn3c2)C1 (stereo unspecified)	nt	nt	nt	-3	nt	nt
Cc1ccccc1C1=C/C(=C(\SS/C(C(=O)c2ccc(OCC(=O)O)c(Cl)c2Cl)=C2\C=C(c3ccccc3C)SS2)C(=O)c2ccc(OCC(=O)O)c(Cl)c2Cl)SS1	7	-2	-1	62*	i	nt
CCOc1cccc2sc(N(CCCN(C)C)C(=O)c3ccc(S(=O)(=O)N(C)Cc4ccccc4)cc3)nc12	-24	3	-1	38*!	i	4
CC(C)(C)N=C1NN=C(c2cc3ccccc3o2)CS1	4	-82	0	42*	i	-5
O=C(CSc1nnc(-c2ccccn2)n1Cc1ccco1)c1ccc(Cl)cc1	0	-24	5	90*	0	5
O=C(CN(c1cccc(Br)c1)S(=O)(=O)c1ccccc1)N/N=C/c1cc([N+](=O)[O-])ccc1O	12	-9	247*	nt	i	nt
Nc1nc(-c2cccs2)cs1	nt	-25	-2	-10	5	-5
Brc1ccc(C=Nc2ccc(Nc3ccccc3)cc2)s1	nt	-7	2	88*	0	1
O=c1cc(CO)oc(C(Nc2ccccn2)c2cccc(F)c2)c1O (stereo unspecified)	-9	-29	-1	-29	0	3
CS(=O)(=O)c1ccc(CC(=O)Nc2nnc(-c3ccccc3Cl)o2)cc1	nt	nt	nt	-7	nt	nt
CCCCN1/C(=C/c2ccc3ccccc3[n+]2CC)Sc2ccccc21	nt	-5	128*	nt	0	-8
COc1ccc(S(=O)(=O)N2CCC(C(=O)Nc3cc(C)nn3C(C)C)CC2)cc1	nt	nt	nt	-13	nt	nt
Cc1ccc(-c2nc3ccccc3c(=O)n2-c2ccncc2)cc1	0	-6	1	-10	0	1
O=C(c1cccc(F)c1)N1CCN(c2cc(N3CCCCC3)c(F)cc2[N+](=O)[O-])CC1	-6	3	3	42*	-1	0
COC[C@@](C)(O)CNC(=O)CCc1ccc(C(F)(F)F)cc1	nt	nt	nt	0	nt	nt
Cc1ccc(C(=O)Cc2ccccc2)c(O)c1	0	-56	-2	-35	-6	nt
CNc1cc(CSC)nc(SCc2ccc(Cl)cc2Cl)n1	2	-8	308*	-17	-2	-7
O=C(O)CCc1ccc(-c2ccccc2)o1	-5	-23	3	-12	i	-3
SMILES	PrPC surface inh	PrP UTR inh	PfHsp40 rescue	PriA SSB inh	Vc quorum ag	SARS 3CLpro inh
COc1cccc2cc(C(=O)NC3CC4CCC(C3)N4S(C)(=O)=O)oc12 (stereo unspecified)	nt	nt	nt	4	nt	nt
O=C(NCc1cccc(Oc2ccccn2)c1)C1CC1	nt	nt	nt	1	nt	nt
COc1ccc2[nH]c3c(Cl)ncnc3c2c1	1	-15	0	-5	0	2
COc1ccc(OC)c(NC(=O)CSc2nccn2-c2ccc(F)cc2)c1	nt	nt	nt	54*	nt	nt
CCCc1cc(NCc2ccccn2)n2nc(C)c(-c3ccccc3)c2n1	6	-26	67*	-17	0	-5
CCOC(=O)C(N=O)=C(O)C1CCN(C(=O)OCC)CC1	nt	nt	nt	-16	nt	nt
Cc1ccc(-c2cn3cccc(C)c3n2)cc1N	nt	nt	nt	1	nt	nt
CCc1ccc(NC(=O)Nc2c[nH]c3ccccc23)cc1	nt	nt	nt	38*	nt	nt
CC(=O)Oc1ccccc1C(=O)C=Cc1cccc([N+](=O)[O-])c1	-40	-46	128*	nt	0	nt
CC1N(C)c2cccc3cccc(c23)N1C	-6	-17	0	45*	-2	-3
C=CCc1c(C)nc2c(-c3ccccc3)cnn2c1NCCc1ccc(OC)c(OC)c1	nt	nt	nt	36*	nt	nt
Cc1cccc(NS(=O)(=O)c2ccc(C)c(C(=O)NC3CCN(Cc4ccccc4)CC3)c2)c1	3	-4	0	47*	i	nt
CC1CN(C(C)C)C(=S)NC1=O (stereo unspecified)	-4	-3	1	-7	nt	nt
CC(=O)N1CCN(C(=O)c2cc(C)nc3ccccc23)CC1	-1	-14	0	-5	1	1
Cn1c(-c2ccccc2F)cc2onc(-c3ccccc3)c2c1=O	-5	-5	0	-25	0	nt
Cc1ccc(-c2csc3ncnc(N4CCN(S(=O)(=O)c5cccs5)CC4)c23)cc1	nt	-18	122*	8	-1	nt
Nc1ccccc1N=Nc1ccccc1N	-15	-38	1	83*	i	-1
Cn1cccc1C(O)CCNS(=O)(=O)/C=C/c1ccccc1 (stereo unspecified)	nt	nt	nt	-18	nt	nt
CCCCOc1ccccc1-c1cc(C(=O)Nc2cc(Cl)c(OC)cc2OC)[nH]n1	nt	nt	nt	-14	nt	nt
Oc1ccccc1-c1nnc(SCCN2CCOCC2)n1Cc1ccccc1	-11	4	249*	7	i	3
Cc1cc(NC(=O)Nc2cccc(Cl)c2)n(-c2ccccn2)n1	7	-10	101*	-9	0	3
COc1ccc(-n2ncc(S(=O)(=O)c3ccccc3)c2-c2ccc(Cl)cc2)cc1	6	-17	1	-7	0	1
CC(C)(C)c1csc(NC(=O)Nc2ccccc2)n1	10	-85	2	-1	-1	4
CC(=O)Nc1ccc(-c2sc(Nc3cccc4ccccc34)n[n+]2-c2ccccc2)cc1	1	-4	-1	63*	i	7
COc1ccc(Nc2ccc3c(c2)=NC2(CCCCC2)[N+]=3[O-])cc1	-25	-31	0	65*	i	-1
O=[N+]([O-])c1cc(Cl)ccc1NCCc1ccccn1	-16	-22	0	55*	0	1
O=C(CNC(=O)c1ccc(Br)o1)NCc1ccc(Cl)cc1Cl	7	-3	52*	11	-5	-5
CCc1ccccc1NC(=O)CSc1nccn2nc(-c3ccccc3)cc12	nt	nt	nt	7	nt	nt
Cc1ccc(-n2c(Cc3cccn3C)nnc2SCC(=O)Nc2ccc3c(c2)OCCO3)cc1	nt	nt	nt	16	nt	nt

From PubChem
